# The full list was thinned out, with hits kept by preference.
# RMI FANCM FP – blocks RMI1/RMI2 complex binding to FANCM MM2 peptide; Fluorescence polarization, RMI core complex with F-MM2 peptide; hits give low values; FP signal (polarization) at 33 µM; hit rate 0.58% among 70,000; in the data active = FP signal below about 40
# * hit, by the source's call; ! = not active in a repeat.
SMILES,RMI FANCM FP
CCOc1ccc(N2C(=O)S/C(=C\C=C\c3ccco3)C2=O)cc1,54
CCOc1cc(C(=O)NCC2COC3(CCCC3)O2)cc(OCC)c1OCC (centres undefined),52
N=C(N)Sc1cnc2ccccc2n1,37*
CCC(C(=O)Nc1cc(-c2cccs2)nn1-c1nc(C)c(C)c(=O)[nH]1)c1ccccc1 (centres undefined),61
COc1ccc(Br)c(C(=O)Nc2cc(C(=O)Nc3cc(Cl)ccc3C)ccc2N2CC3CC(C2)c2cccc(=O)n2C3)c1 (centres undefined),68
Cc1cccc(-c2nc3scc(CCN)n3n2)c1,72
CC(O)=c1c(=O)nc2ccc(Cl)c3c2=c1c1ccccc1c3=O,-21*
COC(=O)c1ccc(C(=O)N(CCn2cccn2)c2nc3c(Cl)cccc3s2)cc1,62
COc1cc(C(=O)Nc2nnc(-c3ccc4c(c3)OCO4)o2)cc(OC)c1OC,33*
Cc1ccc(-c2csc(NC(=O)c3ccc([N+](=O)[O-])s3)n2)cc1,55
COc1ccc(C(=O)NCCCn2ncccc2=O)c(OC)c1,61
CCc1c2c(nc3sc(C(=O)Nc4ccc(-c5nc6ccccc6s5)cc4)c(N)c13)CC(C)(C)CC2=O,96
O=C(/C=C\c1ccc2c(c1)OCO2)Nc1nnc(SCC(=O)N2CCc3ccccc32)s1,57
O=C(CCC1CCCCC1)Nc1cccc(-c2ccc3nnc(-c4cccnc4)n3n2)c1,71
Cn1c(CNC(=O)c2ccc([N+](=O)[O-])cc2)nnc1SCC(=O)N1N=C(c2ccc(Br)cc2)CC1c1ccc(F)cc1 (centres undefined),67
C/C=C/C(=O)Nc1cc(C)nn1-c1nc2c(c(=O)[nH]1)CCC2,70
Oc1c(C=C2N=c3ccccc3=N2)sc(=S)n1-c1ccccc1F,23*
CCOC(=O)CCc1c(C(=O)OCC)[nH]c2c1CC(=O)NC2,32*
Cc1nn2c(NCCCn3ccnc3)c3c(nc2c1-c1ccccc1)CCC3,65
Nc1nc2ncc(C(=O)O)nc2c(=O)[nH]1,53
COc1ccc(CC(=O)Nc2ccc(-c3ccc4nncn4n3)cc2)cc1OC,68
Cc1ccc(C(=O)Nc2nnc(-c3ccc(Br)cc3)o2)c(C)c1,63
O=Cc1cccc2cccnc12,60
COc1ccc(Cl)cc1C(=O)Oc1coc(CSc2nccn2C)cc1=O,52
Cc1cc(NC(=O)c2cc(=O)c3ccccc3o2)n(-c2nc3c(c(=O)[nH]2)CCC3)n1,9*
SMILES,RMI FANCM FP
CCOC(=O)N1CCc2c(sc(NC(=O)c3cc(Cl)sc3Cl)c2C#N)C1,69
N/C(CN1CCCCC1)=N/O,52
CCC(=O)Oc1ccc(N2C(=O)c3ccccc3C2=O)cc1,31*
COC(OC)c1ccc2c(N)c(C(=O)Nc3ccc(C(F)(F)F)cc3)sc2n1,39*
CCc1ccc(NC(=O)c2cc(S(=O)(=O)NCc3ccc(OC)cc3)ccc2F)cc1,71
C=Cc1ccc(CSc2nccn3nc(-c4ccc(OC)cc4)cc23)cc1,70
COc1ccc(N2C(=O)c3ccc(C(=O)c4ccc5c(c4)C(=O)N(c4ccc(OC)cc4)C5=O)cc3C2=O)cc1,6*
Cn1ccnc1N1CCN(C(=O)CSCc2ccccc2)CC1,63
COc1ccc(NC(=O)C(=O)NCCN2CCN(c3ccccc3)CC2)cc1OC,63
O=C(OCc1nc2ccccc2s1)c1nc2ccccc2s1,62
O=C(CN1CCN(CCN2C(=O)c3cccc4cccc(c34)C2=O)CC1)c1ccc(F)cc1,63
NC(=O)C1CCN(C(=O)CCCSc2ccc(NC(=O)c3ccc(F)cc3)nn2)CC1,64
Cc1ccccc1OCC(O)Cn1c(NCCN)nc2c1c(=O)[nH]c(=O)n2C (centres undefined),57
Cc1oc(-c2ccc(Cl)cc2)nc1CSc1nc2ccccc2c(=O)n1C(C)C,61
O=C(Nc1nc(-c2cccs2)c(C(=O)C(F)(F)F)s1)c1cc(-c2ccccc2)nc2ccccc12,19*
O=C(NCCCn1nc(-c2ccco2)ccc1=O)Nc1ccc(F)cc1,67
COc1ccc(OC)c(S(=O)(=O)Nc2cc3c4c(c2)CCC(=O)N4CCC3)c1,52
CCOC(=O)/C(C#N)=C/c1ccc(OC)s1,55
CS(=O)(=O)N1CCC(C(=O)Nc2nc(-c3ccc4c(c3)OCCO4)cs2)CC1,67
Cc1nc2cc(NC(=O)c3ccc(S(=O)(=O)N(C)CC4CCCO4)cc3)ccc2s1 (centres undefined),58
Cc1nn(Cc2nnc(SCC(=O)Nc3ccccc3)n2C)c(C)c1[N+](=O)[O-],59
COc1ccc(C(=O)CSc2cc(C)c(C#N)c3nc4ccccc4n23)cc1OC,30*
O=C1c2ccccc2C(=O)c2c1ccc(O)c2O,53
COc1ccc(-c2cc(-c3ccccc3)nc(SCC(=O)NCC3CCCO3)c2C#N)cc1 (centres undefined),94
CSc1cccc2sc(N3CCN(C(=O)C4CCCC4)CC3)nc12,64
SMILES,RMI FANCM FP
Cc1ccc(C)c(S(=O)(=O)Nc2ccccc2F)c1,73
O=C(Nc1ccc2c(c1)CN(C(=O)c1ccccc1)CC2)c1cc2ccccc2oc1=O,62
O=C(NCCOc1ccc2nnc(-c3ccccc3)n2n1)NC1CCCCC1,71
N#C/C(=C\c1ccc(O)c(O)c1)C(=O)c1ccc(O)c(O)c1,93
CC(C)N1CCc2c(sc(NC(=O)CN3C(=O)c4ccccc4C3=O)c2C(N)=O)C1,-4*
O=C(Oc1ccc(OCc2ccccc2)cc1)c1ccc([N+](=O)[O-])cc1,57
CO/N=C(/C(=O)NC1C(=O)N2C(C(=O)O)=C(COC(C)=O)CSC12)c1csc(N)n1 (centres undefined),59
Cc1cc(NC(=O)CSc2nccn3nc(-c4ccccc4)cc23)ccc1Br,77
O=C(/C=C\c1ccco1)/C=C/c1ccc(-c2ccc(Cl)c(Cl)c2)o1,-11*
O=c1cc(O)cc(/C=C/c2ccc(O)c(O)c2)o1,15*
COC(=O)c1sc(SC)c(C#N)c1-c1ccco1,57
CN1C(=O)c2cccc(NC(=O)c3ccc(N(C)C)cc3)c2C1=O,68
CN=C1SC(CC(=O)NCCCOC(C)C)C(=O)N1C (centres undefined),52
Cc1ccc(C)c(S(=O)(=O)n2cccn2)c1,63
CC(=O)c1ccc(NC(=O)Cn2nc(-c3ccco3)c3sc(N4CCOCC4)nc3c2=O)cc1,73
Cc1ccc(-n2ncc3c(C(C)C)nnc(SCC(=O)NCc4ccco4)c32)cc1C,63
CC(C)(C)OC(=O)N1CCN(C/C(N)=N\O)CC1,66
Cc1cc(C)c(S(=O)(=O)Nc2cc(Cl)c(O)c3ccccc23)cc1C,25*
C[C@]12CC[C@@H](O)CC1CCC1C2CC[C@](C)(C(=O)O)C1/C=C1/Nc2ccccc2C1=O (some centres undefined),38
CCOCCCN1COc2ccc3c(=O)c(-c4ccc(Cl)cc4)coc3c2C1,63
CCOc1ccccc1N=c1oc2c3c4c(cc2cc1C(=O)Nc1ccccc1OC)CCCN4CCC3,33*
NC(=O)c1ccccc1NC(=O)Cc1csc(Nc2cccc(C(F)(F)F)c2)n1,66
Cn1c(=O)c2cc(C(=O)Nc3ccc(C(F)(F)F)cc3)sc2n(C)c1=O,64
COc1ccccc1-n1ncc2c(C)nnc(SCC(=O)Nc3ccc4c(c3)OCCO4)c21,64
O=C(c1ccc2c(c1)OCCO2)N1CCCCC1,-20*
SMILES,RMI FANCM FP
COc1ccc(CN2CCN(C(c3ccc(F)cc3)c3ccc(F)cc3)CC2)c(OC)c1OC,65
COc1ccc(OC)c(NC(=O)c2cc(C3CC3)n(C3CCS(=O)(=O)C3)n2)c1 (centres undefined),53
Cn1ncc2c(N3CCN(c4ccc([N+](=O)[O-])cc4)CC3)ncnc21,58
CCN(c1ccccc1)S(=O)(=O)c1ccc(C(=O)N(CCCN(C)C)c2nc3cc4c(cc3s2)OCO4)cc1,135
COc1cccc2sc(Nc3nc(C(C)(C)C)cs3)nc12,61
c1ccc(-c2csc(-c3ccc(-c4ccccn4)s3)n2)cc1,71
CCOc1ccc(-c2[nH]ncc2Oc2cccc(OC)c2)c(O)c1,59
CN1CCN(C(=O)CCCSc2ccc(NC(=O)c3ccc(F)cc3)nn2)CC1,62
Cc1ccc(C)c(S(=O)(=O)N2C(=S)NC(=O)C2Cc2ccccc2)c1 (centres undefined),75
CN1CCN(C(CNS(=O)(=O)c2ccc(Oc3ccccc3)cc2)c2ccc3c(c2)OCO3)CC1 (centres undefined),79
